Source: the supplement of paper PMC11732987, “Enantioselective OTUD7B fragment discovery through chemoproteomics screening and high-throughput optimisation” (Communications Chemistry, 2025)

Key:
Test in all cases: log2 ratio of Biotin-Ahx-Ub-VS probe labelling (fragment/DMSO); higher = less target engagement (more negative = stronger competition), active = hit call of the paper (q ≤ 0.05, log2 ratio ≤ -1)
Conditions in all cases: compound concentration: 200 uM; treatment time: 3 h
USP42 = molecular target: T1, USP42 (UniProt Q9H9J4)
T1 sequence (whole entry): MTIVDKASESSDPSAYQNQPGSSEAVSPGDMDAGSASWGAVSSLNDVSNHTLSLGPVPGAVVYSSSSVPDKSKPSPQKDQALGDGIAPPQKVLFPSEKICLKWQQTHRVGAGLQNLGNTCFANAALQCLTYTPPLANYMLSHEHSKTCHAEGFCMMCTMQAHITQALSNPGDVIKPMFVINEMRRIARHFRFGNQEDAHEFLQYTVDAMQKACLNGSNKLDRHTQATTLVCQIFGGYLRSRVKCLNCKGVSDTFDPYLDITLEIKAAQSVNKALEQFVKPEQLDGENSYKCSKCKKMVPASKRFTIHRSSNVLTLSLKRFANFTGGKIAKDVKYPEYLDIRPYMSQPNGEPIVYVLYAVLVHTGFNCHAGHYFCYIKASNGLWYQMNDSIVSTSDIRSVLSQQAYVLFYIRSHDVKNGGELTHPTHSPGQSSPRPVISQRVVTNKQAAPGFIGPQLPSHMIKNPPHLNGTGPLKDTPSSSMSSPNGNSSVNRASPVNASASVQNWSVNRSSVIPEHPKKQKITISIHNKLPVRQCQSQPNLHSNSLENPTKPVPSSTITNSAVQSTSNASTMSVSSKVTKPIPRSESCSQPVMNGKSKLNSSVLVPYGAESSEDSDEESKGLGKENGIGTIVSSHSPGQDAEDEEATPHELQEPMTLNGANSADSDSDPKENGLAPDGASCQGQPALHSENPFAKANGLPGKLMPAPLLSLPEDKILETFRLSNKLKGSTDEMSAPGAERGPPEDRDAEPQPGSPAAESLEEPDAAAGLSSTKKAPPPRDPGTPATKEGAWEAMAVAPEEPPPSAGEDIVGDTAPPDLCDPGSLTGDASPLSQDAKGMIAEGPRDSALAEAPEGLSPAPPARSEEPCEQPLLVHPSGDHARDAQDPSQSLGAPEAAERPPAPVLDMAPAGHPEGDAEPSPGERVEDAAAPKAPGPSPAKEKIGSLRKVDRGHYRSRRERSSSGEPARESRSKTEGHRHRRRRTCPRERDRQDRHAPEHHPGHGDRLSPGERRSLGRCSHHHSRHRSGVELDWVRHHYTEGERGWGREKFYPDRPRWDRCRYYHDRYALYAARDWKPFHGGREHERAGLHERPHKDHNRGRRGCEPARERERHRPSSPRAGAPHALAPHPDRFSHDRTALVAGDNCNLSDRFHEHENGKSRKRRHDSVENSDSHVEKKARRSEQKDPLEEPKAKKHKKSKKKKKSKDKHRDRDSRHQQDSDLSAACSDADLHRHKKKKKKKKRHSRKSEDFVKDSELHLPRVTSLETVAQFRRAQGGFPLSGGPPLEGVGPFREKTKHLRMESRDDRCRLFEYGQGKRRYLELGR
Summary of the method: (§1)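 HEK293T lysate, 495 µg per sample in Tris/CHAPS/IGEPAL buffer with protease inhibitors, was treated in triplicate with fragment at 200 µM or vehicle for 3 h and then with Biotin-Ahx-Ub-VS at 0.5 µM final for 1 h. Labelled DUBs were NeutrAvidin-enriched, digested with LysC and trypsin, and run by diaPASEF LC-MS/MS. Spectronaut label-free quantities were global-median-normalised, and values are average log2 fragment/vehicle ratios by unpaired t-test on proteins with ≥2 unique peptides.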

USP46 = USP46 (UniProt P62068)
USP46, sequence (P62068 whole entry): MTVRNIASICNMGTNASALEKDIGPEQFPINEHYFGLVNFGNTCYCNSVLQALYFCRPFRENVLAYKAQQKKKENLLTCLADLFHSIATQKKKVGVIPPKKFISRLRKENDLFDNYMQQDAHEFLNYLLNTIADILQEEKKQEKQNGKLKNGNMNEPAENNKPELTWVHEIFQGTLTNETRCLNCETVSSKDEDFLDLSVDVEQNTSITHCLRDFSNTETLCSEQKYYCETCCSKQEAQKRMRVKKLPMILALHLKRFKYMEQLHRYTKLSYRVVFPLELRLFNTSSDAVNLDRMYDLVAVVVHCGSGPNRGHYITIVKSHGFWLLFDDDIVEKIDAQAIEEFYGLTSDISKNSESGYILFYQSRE
Summary of the method: as §1

USP47 = molecular target: T2, USP47 (UniProt Q96K76)
T2 sequence (whole entry): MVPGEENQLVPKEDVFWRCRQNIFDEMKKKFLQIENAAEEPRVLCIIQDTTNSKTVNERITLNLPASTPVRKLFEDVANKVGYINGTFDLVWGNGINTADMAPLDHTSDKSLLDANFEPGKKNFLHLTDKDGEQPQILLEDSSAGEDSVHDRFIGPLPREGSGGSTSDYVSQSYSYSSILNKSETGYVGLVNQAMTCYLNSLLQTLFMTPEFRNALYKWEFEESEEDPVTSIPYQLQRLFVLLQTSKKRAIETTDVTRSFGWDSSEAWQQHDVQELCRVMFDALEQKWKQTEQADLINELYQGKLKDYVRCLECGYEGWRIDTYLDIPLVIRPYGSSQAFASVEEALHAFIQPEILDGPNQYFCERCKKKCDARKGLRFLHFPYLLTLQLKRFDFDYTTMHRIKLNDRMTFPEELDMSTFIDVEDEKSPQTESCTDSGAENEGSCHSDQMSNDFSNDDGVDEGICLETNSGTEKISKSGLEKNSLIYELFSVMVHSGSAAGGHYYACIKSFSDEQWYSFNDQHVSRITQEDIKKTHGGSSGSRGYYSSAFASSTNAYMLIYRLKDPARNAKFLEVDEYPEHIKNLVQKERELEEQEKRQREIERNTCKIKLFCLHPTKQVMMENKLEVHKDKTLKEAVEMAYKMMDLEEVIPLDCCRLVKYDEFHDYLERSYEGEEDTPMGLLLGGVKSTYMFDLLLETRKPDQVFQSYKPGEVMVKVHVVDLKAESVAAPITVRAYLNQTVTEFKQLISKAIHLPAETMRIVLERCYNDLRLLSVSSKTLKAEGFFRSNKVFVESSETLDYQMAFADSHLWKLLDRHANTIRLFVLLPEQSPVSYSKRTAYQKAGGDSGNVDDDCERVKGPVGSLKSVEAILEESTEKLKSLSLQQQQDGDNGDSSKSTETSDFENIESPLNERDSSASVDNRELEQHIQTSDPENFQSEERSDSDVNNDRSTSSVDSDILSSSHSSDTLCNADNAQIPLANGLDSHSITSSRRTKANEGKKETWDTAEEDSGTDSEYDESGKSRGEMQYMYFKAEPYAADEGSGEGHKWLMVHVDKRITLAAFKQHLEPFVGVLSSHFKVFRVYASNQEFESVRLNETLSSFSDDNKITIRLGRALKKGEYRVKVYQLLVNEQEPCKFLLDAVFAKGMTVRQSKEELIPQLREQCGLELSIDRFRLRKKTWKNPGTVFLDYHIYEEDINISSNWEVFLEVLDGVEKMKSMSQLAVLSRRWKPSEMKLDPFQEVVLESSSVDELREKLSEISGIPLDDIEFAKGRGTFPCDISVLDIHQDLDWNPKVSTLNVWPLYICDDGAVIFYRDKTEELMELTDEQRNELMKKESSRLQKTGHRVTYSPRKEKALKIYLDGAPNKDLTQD
Summary of the method: as §1

USP48 = molecular target: T3, USP48 (UniProt Q86UV5)
T3 sequence (whole entry): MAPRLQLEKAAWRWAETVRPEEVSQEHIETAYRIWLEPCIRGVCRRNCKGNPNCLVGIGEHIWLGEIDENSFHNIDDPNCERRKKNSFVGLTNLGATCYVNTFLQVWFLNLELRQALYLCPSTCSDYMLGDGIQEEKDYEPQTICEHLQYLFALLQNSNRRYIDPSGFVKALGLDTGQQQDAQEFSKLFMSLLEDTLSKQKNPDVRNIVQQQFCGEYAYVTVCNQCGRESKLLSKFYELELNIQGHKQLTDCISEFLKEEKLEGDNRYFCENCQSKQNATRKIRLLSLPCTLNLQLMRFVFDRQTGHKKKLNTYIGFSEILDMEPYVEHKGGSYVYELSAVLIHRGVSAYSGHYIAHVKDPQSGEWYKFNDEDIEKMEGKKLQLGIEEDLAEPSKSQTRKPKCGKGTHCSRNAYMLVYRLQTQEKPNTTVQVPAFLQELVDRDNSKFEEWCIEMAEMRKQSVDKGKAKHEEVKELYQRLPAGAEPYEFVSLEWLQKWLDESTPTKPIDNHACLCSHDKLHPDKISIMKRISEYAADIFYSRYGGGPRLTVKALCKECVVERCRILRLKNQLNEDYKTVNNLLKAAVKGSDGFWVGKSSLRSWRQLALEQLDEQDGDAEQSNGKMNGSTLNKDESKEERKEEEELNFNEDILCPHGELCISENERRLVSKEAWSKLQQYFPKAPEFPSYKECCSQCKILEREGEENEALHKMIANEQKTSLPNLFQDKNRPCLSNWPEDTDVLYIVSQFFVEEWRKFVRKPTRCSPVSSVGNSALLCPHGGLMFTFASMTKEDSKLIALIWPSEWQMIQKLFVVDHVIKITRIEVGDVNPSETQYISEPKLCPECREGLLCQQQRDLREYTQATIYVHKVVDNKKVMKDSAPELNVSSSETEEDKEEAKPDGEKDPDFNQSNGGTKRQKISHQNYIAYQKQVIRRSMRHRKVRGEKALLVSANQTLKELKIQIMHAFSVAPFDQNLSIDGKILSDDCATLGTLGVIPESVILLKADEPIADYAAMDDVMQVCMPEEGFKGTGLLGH
Summary of the method: as §1

USP5 = molecular target: T4, USP5 (UniProt P45974)
T4 sequence (whole entry): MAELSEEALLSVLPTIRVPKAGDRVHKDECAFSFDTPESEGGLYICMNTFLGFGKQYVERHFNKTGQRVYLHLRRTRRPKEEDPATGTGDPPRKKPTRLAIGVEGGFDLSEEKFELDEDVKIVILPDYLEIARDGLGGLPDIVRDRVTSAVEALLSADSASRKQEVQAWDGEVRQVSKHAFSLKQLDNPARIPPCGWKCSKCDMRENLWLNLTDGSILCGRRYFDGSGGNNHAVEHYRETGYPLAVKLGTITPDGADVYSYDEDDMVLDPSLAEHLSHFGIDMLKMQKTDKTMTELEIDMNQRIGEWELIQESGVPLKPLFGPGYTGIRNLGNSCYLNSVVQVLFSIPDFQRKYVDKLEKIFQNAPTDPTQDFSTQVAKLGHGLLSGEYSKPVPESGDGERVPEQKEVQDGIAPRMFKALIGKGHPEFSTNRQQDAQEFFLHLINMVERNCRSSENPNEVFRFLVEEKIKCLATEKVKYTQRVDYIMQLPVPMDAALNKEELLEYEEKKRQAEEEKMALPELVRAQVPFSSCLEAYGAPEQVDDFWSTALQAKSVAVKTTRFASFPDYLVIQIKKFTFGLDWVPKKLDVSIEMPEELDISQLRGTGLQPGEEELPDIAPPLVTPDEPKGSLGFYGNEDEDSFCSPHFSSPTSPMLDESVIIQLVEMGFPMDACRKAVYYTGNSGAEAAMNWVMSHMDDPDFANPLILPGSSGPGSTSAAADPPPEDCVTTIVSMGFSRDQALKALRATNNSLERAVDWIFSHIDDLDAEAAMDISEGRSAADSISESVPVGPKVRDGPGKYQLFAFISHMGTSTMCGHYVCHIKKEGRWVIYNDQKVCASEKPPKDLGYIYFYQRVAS
Summary of the method: as §1

USP54 = USP54 (UniProt Q70EL1)
USP54, sequence (Q70EL1 whole entry): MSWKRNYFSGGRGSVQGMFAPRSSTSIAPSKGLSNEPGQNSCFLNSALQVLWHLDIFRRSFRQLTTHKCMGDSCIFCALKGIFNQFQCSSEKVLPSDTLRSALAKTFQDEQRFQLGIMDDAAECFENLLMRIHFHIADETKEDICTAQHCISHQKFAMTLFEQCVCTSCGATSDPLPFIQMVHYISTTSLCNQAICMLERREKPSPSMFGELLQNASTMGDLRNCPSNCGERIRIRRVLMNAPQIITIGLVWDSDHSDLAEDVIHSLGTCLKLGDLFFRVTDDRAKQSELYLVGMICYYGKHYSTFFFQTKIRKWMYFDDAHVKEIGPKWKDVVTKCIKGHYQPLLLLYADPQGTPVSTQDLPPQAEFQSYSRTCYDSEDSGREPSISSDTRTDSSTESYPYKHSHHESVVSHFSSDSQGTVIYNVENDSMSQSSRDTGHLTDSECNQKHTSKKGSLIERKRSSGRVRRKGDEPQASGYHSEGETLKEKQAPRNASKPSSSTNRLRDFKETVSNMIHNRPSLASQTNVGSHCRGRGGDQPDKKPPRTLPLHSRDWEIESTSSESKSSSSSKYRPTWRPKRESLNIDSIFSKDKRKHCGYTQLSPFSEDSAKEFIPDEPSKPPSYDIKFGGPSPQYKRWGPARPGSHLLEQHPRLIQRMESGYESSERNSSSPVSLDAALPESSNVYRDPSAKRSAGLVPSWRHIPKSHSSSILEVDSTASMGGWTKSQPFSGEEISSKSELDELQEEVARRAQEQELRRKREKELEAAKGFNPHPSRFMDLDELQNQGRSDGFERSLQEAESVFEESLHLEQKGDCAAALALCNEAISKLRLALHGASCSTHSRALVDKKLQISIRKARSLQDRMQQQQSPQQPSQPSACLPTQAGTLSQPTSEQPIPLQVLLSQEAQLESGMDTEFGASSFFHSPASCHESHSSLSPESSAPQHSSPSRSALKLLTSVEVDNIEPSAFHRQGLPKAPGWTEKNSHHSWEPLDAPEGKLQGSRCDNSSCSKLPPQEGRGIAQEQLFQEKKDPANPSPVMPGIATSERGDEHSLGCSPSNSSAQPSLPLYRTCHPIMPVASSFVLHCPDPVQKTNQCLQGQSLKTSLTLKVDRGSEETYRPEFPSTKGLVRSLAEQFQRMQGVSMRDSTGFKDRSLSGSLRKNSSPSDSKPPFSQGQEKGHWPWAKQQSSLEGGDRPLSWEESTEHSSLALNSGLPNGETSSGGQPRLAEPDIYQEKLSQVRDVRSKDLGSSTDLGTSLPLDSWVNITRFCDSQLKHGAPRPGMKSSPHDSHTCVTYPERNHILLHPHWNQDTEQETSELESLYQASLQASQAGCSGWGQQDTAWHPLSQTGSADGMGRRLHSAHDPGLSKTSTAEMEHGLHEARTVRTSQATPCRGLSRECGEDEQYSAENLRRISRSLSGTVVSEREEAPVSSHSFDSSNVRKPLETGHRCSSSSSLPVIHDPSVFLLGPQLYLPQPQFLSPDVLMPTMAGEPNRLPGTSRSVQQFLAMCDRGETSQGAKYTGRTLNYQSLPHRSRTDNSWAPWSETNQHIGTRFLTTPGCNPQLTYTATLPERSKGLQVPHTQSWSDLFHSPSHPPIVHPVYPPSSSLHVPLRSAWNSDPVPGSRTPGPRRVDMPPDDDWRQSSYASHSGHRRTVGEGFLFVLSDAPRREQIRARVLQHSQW
Summary of the method: as §1

USP7 = USP7 (UniProt Q93009)
USP7, sequence (Q93009 whole entry, looked up): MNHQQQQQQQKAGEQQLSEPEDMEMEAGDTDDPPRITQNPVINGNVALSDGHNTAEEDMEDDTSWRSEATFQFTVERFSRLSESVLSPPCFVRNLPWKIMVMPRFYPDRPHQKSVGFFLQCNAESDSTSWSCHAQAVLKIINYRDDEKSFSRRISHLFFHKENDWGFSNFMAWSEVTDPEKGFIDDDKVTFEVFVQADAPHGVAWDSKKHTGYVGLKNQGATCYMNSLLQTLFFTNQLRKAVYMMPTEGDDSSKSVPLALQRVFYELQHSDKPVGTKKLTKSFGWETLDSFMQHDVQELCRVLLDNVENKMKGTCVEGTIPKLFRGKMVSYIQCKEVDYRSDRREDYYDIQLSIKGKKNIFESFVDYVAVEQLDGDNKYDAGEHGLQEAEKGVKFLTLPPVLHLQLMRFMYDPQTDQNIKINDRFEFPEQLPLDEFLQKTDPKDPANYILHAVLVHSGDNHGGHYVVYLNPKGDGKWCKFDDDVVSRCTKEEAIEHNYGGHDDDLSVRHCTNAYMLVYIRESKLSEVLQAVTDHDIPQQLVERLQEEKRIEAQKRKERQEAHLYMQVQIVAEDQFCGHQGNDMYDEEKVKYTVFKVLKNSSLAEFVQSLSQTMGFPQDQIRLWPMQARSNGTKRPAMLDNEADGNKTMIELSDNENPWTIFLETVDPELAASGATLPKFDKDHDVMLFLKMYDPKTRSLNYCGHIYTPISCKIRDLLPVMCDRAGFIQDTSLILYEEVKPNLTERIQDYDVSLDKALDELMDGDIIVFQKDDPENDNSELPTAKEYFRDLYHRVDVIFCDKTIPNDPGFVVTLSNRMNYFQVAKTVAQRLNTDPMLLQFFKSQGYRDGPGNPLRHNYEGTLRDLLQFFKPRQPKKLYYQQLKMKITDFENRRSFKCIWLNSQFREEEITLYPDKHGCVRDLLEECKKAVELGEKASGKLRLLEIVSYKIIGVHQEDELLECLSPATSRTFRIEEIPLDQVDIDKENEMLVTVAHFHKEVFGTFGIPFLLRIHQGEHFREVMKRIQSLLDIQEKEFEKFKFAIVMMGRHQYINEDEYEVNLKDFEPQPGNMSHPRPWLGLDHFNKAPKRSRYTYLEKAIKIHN
Summary of the method: as §1

USP8 = molecular target: T5, USP8 (UniProt P40818)
T5 sequence (whole entry): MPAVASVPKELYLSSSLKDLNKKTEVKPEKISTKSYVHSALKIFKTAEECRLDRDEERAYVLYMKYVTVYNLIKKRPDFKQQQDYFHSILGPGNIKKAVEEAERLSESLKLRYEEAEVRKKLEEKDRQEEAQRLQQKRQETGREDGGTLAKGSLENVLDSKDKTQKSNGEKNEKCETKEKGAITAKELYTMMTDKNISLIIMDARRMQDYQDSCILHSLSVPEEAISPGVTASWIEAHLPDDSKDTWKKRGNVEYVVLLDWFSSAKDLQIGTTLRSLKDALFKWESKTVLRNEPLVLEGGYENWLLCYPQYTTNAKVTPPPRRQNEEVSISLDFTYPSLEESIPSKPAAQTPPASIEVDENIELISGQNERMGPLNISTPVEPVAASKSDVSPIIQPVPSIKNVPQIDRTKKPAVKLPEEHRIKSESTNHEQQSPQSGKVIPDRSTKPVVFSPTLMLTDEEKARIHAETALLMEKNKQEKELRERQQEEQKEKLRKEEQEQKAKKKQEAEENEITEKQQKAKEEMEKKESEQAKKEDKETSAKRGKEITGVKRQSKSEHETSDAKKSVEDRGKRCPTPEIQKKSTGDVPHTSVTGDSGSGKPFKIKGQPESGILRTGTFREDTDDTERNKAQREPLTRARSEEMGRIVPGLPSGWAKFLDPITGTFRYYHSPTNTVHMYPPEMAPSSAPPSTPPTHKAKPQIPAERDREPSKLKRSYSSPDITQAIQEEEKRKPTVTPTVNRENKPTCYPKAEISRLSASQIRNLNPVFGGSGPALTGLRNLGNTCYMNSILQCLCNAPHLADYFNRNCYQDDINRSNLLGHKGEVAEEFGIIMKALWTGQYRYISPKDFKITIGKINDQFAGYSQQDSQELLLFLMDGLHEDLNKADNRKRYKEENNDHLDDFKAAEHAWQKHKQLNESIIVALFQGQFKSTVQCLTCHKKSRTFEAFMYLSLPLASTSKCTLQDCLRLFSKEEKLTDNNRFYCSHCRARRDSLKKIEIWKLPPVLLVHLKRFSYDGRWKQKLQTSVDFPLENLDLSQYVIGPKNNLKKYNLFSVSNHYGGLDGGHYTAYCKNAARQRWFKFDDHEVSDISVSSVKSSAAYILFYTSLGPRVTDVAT
Summary of the method: as §1

Measured: log2 ratio of Biotin-Ahx-Ub-VS probe labelling

CCN1C(=O)C2CN(C(=O)CCl)CCN2C1=O (stereo not drawn)
inactive: USP42 0.369 | USP46 -0.0317 | USP47 0.124 | USP48 -0.1 | USP5 0.0692 | USP54 -0.191 | USP7 -0.307 | USP8 0.0104
